Source: PubChem
CYP2C19 act – human CYP2C19 activators, primary screen, biochemical, luminescence | Cytochrome P450 2C19 (Homo sapiens), P33261 | recombinant CYP2C19, luciferin-H EGE luminescence; active compounds read high; 0 = fully inhibited enzyme, 1 = untreated enzyme | activation factor at 5 µM | 96,000 tested, under 10 active | AID 1025, 2008;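 active means activation factor of at least 2 at 5 µM in the primary screen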
PostGolgi yeast – phenotypic screen on post-Golgi transport, primary screen | post-Golgi transport phenotypic cell assay | inhibition, % at 10 µM | 98,000 compounds, 0.9% hits | AID 739, 2007;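 further: yeast cells grown in 1536-well plates; yeast grown about 18 h at 30C before absorbance read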
CYP2C19 inhib – blockers of cytochrome P450 2C19 activity – biochemical, luminescence, ADME assay, primary screen; P33261; CYP2C19 Supersomes, luciferin-H EGE luminescence, 30 min; inhibition, % at 5 µM; 96,000 compounds, 21% hits; AID 778, 2007;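 active means CYP2C19 inhibition above a set limit at 5 µM in the primary screen, cut at about 50% in these data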
CYP2C9 activ – human CYP2C9 activators, primary screen, biochemical, luminescence. activation factor at 5 µM. 96,000 compounds, 1.4% hits. Cytochrome P450 2C9 (Homo sapiens), P11712. recombinant CYP2C9, luciferin-H conversion; active compounds read high; factor 1 = untreated enzyme, 0 = blocked;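 active means activation factor of 2 or more for CYP2C9 at a 5 µM dose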
Target sequence (P11712 whole entry, looked up): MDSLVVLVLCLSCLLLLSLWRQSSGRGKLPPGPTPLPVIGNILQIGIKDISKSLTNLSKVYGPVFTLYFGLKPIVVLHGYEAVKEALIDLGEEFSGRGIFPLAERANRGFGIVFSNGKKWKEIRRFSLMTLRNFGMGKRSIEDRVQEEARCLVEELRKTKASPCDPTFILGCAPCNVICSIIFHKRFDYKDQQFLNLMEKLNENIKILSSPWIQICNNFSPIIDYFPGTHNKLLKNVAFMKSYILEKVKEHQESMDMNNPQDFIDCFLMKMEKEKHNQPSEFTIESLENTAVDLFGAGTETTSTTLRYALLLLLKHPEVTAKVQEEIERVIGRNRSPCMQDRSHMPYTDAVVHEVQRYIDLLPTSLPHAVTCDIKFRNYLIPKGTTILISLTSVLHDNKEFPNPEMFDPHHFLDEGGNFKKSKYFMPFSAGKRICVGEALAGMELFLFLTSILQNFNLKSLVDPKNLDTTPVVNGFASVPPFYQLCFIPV
CYP2C9 inhib – blockers of cytochrome P450 2C9 activity – biochemical, luminescence, ADME assay, primary screen; P11712; CYP2C9 Supersomes, luciferin-H conversion; inhibition, % at 5 µM; 96,000 compounds, 20% hits; AID 777, 2007;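 active means blocking of liver enzyme CYP2C9 beyond about 50% at 5 µM, limit read from the data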
PostGolgi ctrl – growth inhibition of yeast control strain, primary screen, counter-screen for post-Golgi transport modulator project; 98,000 compounds, 5% hits; inhibition, % at 10 µM; efflux-deficient yeast background strain, growth absorbance A615, 16 h
Large screens that a line does not name were inactive. The list is not random: actives were taken first. Their share in the collection is about 32%. Unless noted, no stated cut-off is given here; in the data, active means inhibition above about 30%; inactive means the rest.

Cc1cc(NCCN2CCCCC2)n2c(nc3ccccc32)c1C#N	none
COC(=O)c1ccccc1NC(=O)c1cnc2sccn2c1=O	none (no result: PostGolgi yeast, PostGolgi ctrl)
Cc1ccc(N(CC(=O)NC(C)c2ccccc2)S(=O)(=O)c2cccs2)cc1 (stereo unspecified)	CYP2C19 inhib 98, CYP2C9 inhib 86
COc1ccc(C(=O)N(Cc2ccco2)C(C(=O)NC2CCCC2)c2ccc(O)cc2)cc1OC (stereo unspecified)	CYP2C19 inhib 50.2, CYP2C9 inhib 55.6
O=C(CNC(=O)c1ccco1)NCCCc1ccccc1	none
CCN(CC)c1ccc(NC(=O)OC)cc1	CYP2C9 inhib 62.6
Cc1cc(C)c(NC(=O)CN2CCN3CCCC3C2)c(C)c1 (stereo unspecified)	none
CC(C)CCNC(=O)CN(CCCN1CCOCC1)C(=O)Cn1nnc(-c2ccc(F)cc2)n1	CYP2C9 inhib 52
CCC(=O)NCCC(c1ccco1)c1ccccc1OC (stereo unspecified)	none (no result: CYP2C19 act, CYP2C19 inhib, CYP2C9 activ, CYP2C9 inhib)
Cc1cc(OCc2nn[nH]n2)c2c(C)c(CC(=O)O)c(=O)oc2c1	none
O=C(CSc1n[nH]c(-c2ccco2)n1)Nc1sc2c(c1C(=O)Nc1ccccc1)CCCC2	CYP2C9 inhib 84
Cc1ccc2cc(CCNC(=O)c3ccco3)c(=O)[nH]c2c1C	none
Cc1onc(-c2ccccc2Cl)c1C(=O)N1CCCCC1C(=O)O (stereo unspecified)	none
CC(NC(=O)COC(=O)c1ccco1)c1ccccc1 (stereo unspecified)	none
Cc1ccccc1NC(=S)NC(NC(=O)c1ccccc1C)C(Cl)(Cl)Cl (stereo unspecified)	none
CN(CC(=O)NC(c1ccccc1)c1ccccc1)Cc1nc2ccccc2c(=O)[nH]1	none
CCn1c(SCC(=O)N2CCCc3ccccc32)nc2c1c(=O)n(C)c(=O)n2C	none
COCCNC(=O)CN(Cc1ccc(Cl)cc1)S(C)(=O)=O	none
O=C(CCC(=O)N1CCOCC1)Nc1nnc(C2CCCCC2)s1	none
Cc1ccc(-n2c3c(c(=O)[nH]c2=O)C(C(F)(F)F)(C(F)(F)F)NC(=O)N3)cc1	none
O=C(CN1CCN(S(=O)(=O)c2ccc(Br)cc2)CC1)Nc1ccc(F)cc1F	CYP2C19 inhib 54
COc1ccccc1C(=O)NC(=S)N1CCCc2ccccc21	none
COc1ccc(OC)c(-n2c(-c3ccc(S(C)(=O)=O)cc3)cc(C=O)c2C)c1	CYP2C19 inhib 60, CYP2C9 inhib 66
COc1ccc(-c2[nH]ncc2/C=N\NS(=O)(=O)c2ccccc2)cc1OC	CYP2C9 inhib 71
COc1cc(C2=NOC(C(=O)N3CCOCC3)C2)cc(OC)c1OC (stereo unspecified)	none
CCN1CCN(c2nc(C)nc3c2sc(=S)n3C)CC1	none
Cc1ccc(C)n1-c1sccc1C(=O)O	none
CCOc1ccc(S(=O)(=O)Nc2ccccc2SC)cc1	CYP2C19 inhib 67
CC(=N/O)/C(=N\O)c1ccc(C)o1	none
CS(=O)(=O)c1nc(-c2ccccc2)cc(-c2ccccc2)c1C#N	PostGolgi ctrl 54
CCC(C)NC(=O)c1cc2cc3ccc(OC)cc3nc2s1 (stereo unspecified)	CYP2C19 inhib 76.1, CYP2C9 inhib 84.0
CC1Cc2nc(SCC(=O)Nc3ccc4c(c3)OCCO4)n(C)c(=O)c2S1 (stereo unspecified)	CYP2C9 inhib 52
Cc1ccc(NC(=O)CCn2cccc2)cc1Cl	CYP2C19 inhib 86.1
CCOC(=O)c1nnn(-c2nonc2N)c1-c1ccc(OCC)cc1	CYP2C19 inhib 99, CYP2C9 inhib 89
CC1(C)CC(=O)C2=C(C1)OC1=C(C(=O)CC(C)(C)C1)C2c1ccc(O)cc1O	CYP2C9 activ 2.5
COc1ccc(CC(=O)Nc2cc(C)ccn2)cc1	CYP2C19 inhib 85
COc1ccc(OCC(O)CN2C(=O)c3ccccc3S2(=O)=O)cc1 (stereo unspecified)	CYP2C19 inhib 92
CCOC(=O)CSc1cc(=O)n(C)c2cc(Cl)ccc12	CYP2C19 inhib 63.6, CYP2C9 inhib 50.6
Cc1cc2cc(CN(Cc3nnnn3C3CCCCC3)CC3CCCO3)c(=O)[nH]c2cc1C (stereo unspecified)	CYP2C19 inhib 69
